Measured values from PubChem BioAssay AID1239 (SRMLSC, 2008).
About 3,100 (1.6%) of roughly 190,000 compounds were called active. Shown is part of a subset that was picked to be rich in actives. Values without a mark were called inactive. Cut-off read from the data, not from the text of the source: active = fold change above about 3.3; inconclusive = no clear call, values can overlap the other calls; inactive = below that.

Assay: NF-kB upregulation, human neuronal cells – cell-based, HTS, primary screen (AID 1239)
Conditions: NF-kB reporter expression, at 12.5 µM, active compounds read high
With `O=c1oc2ccccc2cc1-c1cn(-c2ccccc2)c(=S)[nH]1` the fold change was 0.83. Work on `Cc1ccc(OCC(=O)NC(C)c2ccccc2)c([N+](=O)[O-])n1` (stereo unspecified) yielded a fold change of 1.1. Work on `COc1cc2c(cc1OC)CN(C(=O)c1ccc(S(=O)(=O)N3CCCCCC3)cc1)CC2` yielded a fold change of 0.87. With `Cn1cnc(C(F)(F)F)c1-c1ccc([N+](=O)[O-])cc1` the fold change was 1.2. Compound `COCCN(C(=O)CCC(=O)Nc1nccs1)C(C(=O)NC(C)(C)C)c1ccc(Cl)cc1` (stereo unspecified) has a fold change of 1.27. In the case of `Fc1ccccc1/C=C1\CCCC2=C1Nc1ncnn1C2c1ccccc1F` (stereo unspecified), the fold change is reported as 4.05 (active). Compound `CN1CCC(OC(=O)COc2ccc(Cl)cc2Cl)CC1` has a fold change of 1.16. `CCN1CCN(Cc2nc3c(c(=O)n(C)c(=O)n3C)n2CC(=O)c2ccccc2)CC1` gave a fold change of 2.25. With `Cc1cc(C)nc(NNC2=CC(=O)CC(C)(C)C2)n1` the fold change was 1.06. Work on `O=C(N/N=C/c1ccc2c(c1)OCO2)C(=O)N1CCCC1` yielded a fold change of 1.4. Work on `CCN(CC)CCNc1nc(-c2ccc(OC(F)F)cc2)c(C)s1` yielded a fold change of 0.94. For `CCCCCCOc1ccc(OC(=O)c2cccnc2)cc1`, the fold change was 5.55 (active). In the case of `COc1cccc(OC)c1C(=O)Nc1ccc(N2CCCCC2)cc1`, the fold change is reported as 0.92. `O=C(N/N=C/C=C/c1ccco1)c1cccs1` showed a fold change of 1.09. Compound `Cc1ccc(-c2cn3cc(C)ccc3n2)cc1` has a fold change of 0.56. For `CCN=c1sc(C(=O)Nc2ccccc2)c(C)n1CC`, the fold change was 1.3. Work on `CC(CNC(=O)c1ccc(N)cc1)NC(=O)c1ccc(N)cc1` (stereo unspecified) yielded a fold change of 1.46. Work on `COc1cc(/C=N/NC(=O)c2cc(C)n(-c3ccc(F)cc3)c2C)cc(OC)c1O` yielded a fold change of 1.02. For `COc1ccccc1-c1cc(C(=O)N2CCCCC2)no1`, the fold change was 6.86 (active). `NC(=O)Cc1nc2scc(-c3ccc(Cl)cc3)c2c(=O)[nH]1` showed a fold change of 0.99. With `CC(C)(C)[Si](OCC[C@@H]1C[C@@]1(C)[C@@H](NP(=O)(c1ccccc1)c1ccccc1)c1ccccc1)(c1ccccc1)c1ccccc1` the fold change was 3.34 (active). Compound `COc1ccc(-n2nc3c(c2NC(=O)c2ccc(N4C(=O)CCC4=O)cc2)CSC3)cc1` has a fold change of 1.2. Compound `COc1ccc(-c2nnc3ccc(SCc4ccccc4)nn23)cc1` has a fold change of 0.97. `COc1ccc(C2=NN(c3nc4ccccc4s3)C(=O)C2)cc1` gave a fold change of 1.02. `CSCCC(Nc1nc2ccccc2s1)C(=O)O` (stereo unspecified) showed a fold change of 1.16. `CSc1ccccc1NC(=O)CN(C)CC(=O)Nc1ccc(Cl)cc1[N+](=O)[O-]` showed a fold change of 1.29. `COCCNc1nc2nonc2nc1N1CCCC1c1nccs1` (stereo unspecified) showed a fold change of 1.05. For `CSc1nc2c(c(=O)[nH]1)C(c1cccc(Cl)c1Cl)CC(=O)N2` (stereo unspecified), the fold change was 1.18. `Cc1cc(C)nc(N/N=C/c2c(C)oc3ccccc23)n1` gave a fold change of 1.11. For `O=C(Nc1ccccc1)c1ccc2c(c1)OCO2`, the fold change was 3.31 (active). For `COc1ccccc1OCc1nc2ccccc2s1`, the fold change was 4.3 (active). In the case of `C=C(C)CNC(=S)N/N=C/c1ccccc1OCC(=O)O`, the fold change is reported as 1.35. For `C/C(=N\Nc1nc(Nc2ccccc2)nc(N2CCOCC2)n1)c1cccs1`, the fold change was 0.45. In the case of `Cc1ccc(C(=O)NCCNC(=O)c2ccccc2)cc1`, the fold change is reported as 1.15. Work on `CCc1cccc(NC(=O)CCNS(=O)(=O)c2cccc3nonc23)c1` yielded a fold change of 1.16. For `Cc1nnc(SC(C(=O)Nc2cc(Cl)cc(Cl)c2)c2ccccc2)[nH]c1=O` (stereo unspecified), the fold change was 1.02. Work on `O=C(COc1ccc(NC(=O)c2ccccc2[N+](=O)[O-])cc1)c1ccc(F)cc1` yielded a fold change of 1.07. Compound `O=C(CCc1ccccc1)Nc1ccc(NC(=O)C2CCCCC2)nc1` has a fold change of 1.04. Compound `OCCC1CN(Cc2ccc3nsnc3c2)CCN1C1CCCCC1` (stereo unspecified) has a fold change of 0.99. In the case of `Cc1csc(NC(=O)Nc2ccccc2[N+](=O)[O-])n1`, the fold change is reported as 3.38 (active). Work on `CC(=O)Cc1nsc(NC(=O)c2csc3c2CCCC3)n1` yielded a fold change of 1.73. `CC1CCN(CC(=O)c2c[nH]c3ccccc23)CC1` gave a fold change of 0.78. For `O=C(Nc1ccc2oc(-c3ccccc3F)nc2c1)c1ccco1`, the fold change was 5.05 (active). In the case of `Cc1cc(C(=O)N/N=C\C(Br)=C\c2ccccc2)c(C)o1`, the fold change is reported as 1.27. `CCOC(=O)CSc1ccccn1` showed a fold change of 0.99. For `O=C(Oc1cccc(NC2=NS(=O)(=O)c3ccccc32)c1)c1ccncc1`, the fold change was 1.14. With `CC(=O)c1sc(N/N=C\c2ccc(C)cc2)nc1C` the fold change was 2.4. Work on `O=C1Nc2ccccc2C12Nc1ccccc1S2` (stereo unspecified) yielded a fold change of 1.44. Compound `N/C(=N\OC(=O)Cc1ccccc1[N+](=O)[O-])c1ccc(Br)cc1` has a fold change of 1.12. For `C/C(=N\N)c1c(-c2ccccc2)c2cc(Br)ccc2[nH]c1=O`, the fold change was 0.98. With `Cc1ccc(-n2c(C)cc(C(=O)CSc3nnc4ccccn34)c2C)cc1` the fold change was 3.7 (active). For `C=C1c2cc(CC)ccc2NC(=O)N1c1ccc(C)cc1`, the fold change was 1.19. With `CC(=O)c1cc(C#N)c(N2CCCCC2)nc1C` the fold change was 1.09. Work on `CC(=O)Nc1ccc(NC(=O)C(C)n2c3ccccc3c3nc(=O)cc(C)n32)cc1` (stereo unspecified) yielded a fold change of 1.25. `Cc1ccc(S(=O)(=O)Nc2nc3ccccc3s2)cc1[N+](=O)[O-]` showed a fold change of 1.51. For `COC(=O)c1sccc1NC(=O)c1csc2c1CCCC2`, the fold change was 1.41. For `CCCN(CCC)c1ccc(C(O)c2nnc(-c3ccccc3)o2)cc1` (stereo unspecified), the fold change was 1.05. Compound `COc1ccc(C2COC(=O)C2=N)c(NC(=O)c2ccccc2)c1` (stereo unspecified) has a fold change of 1.02. Compound `O=C(NCCc1ccccc1)c1ccc(OCCOc2ccccc2)cc1` has a fold change of 1.27. With `COc1ccc(Cl)cc1C(=O)NCC#N` the fold change was 0.94. Compound `CC1CN(CCOc2ccccc2[N+](=O)[O-])CC(C)O1` (stereo unspecified) has a fold change of 1.22. `O=C(NCCC1=CCCCC1)c1ccc(Cl)c([N+](=O)[O-])c1` showed a fold change of 1.68. Work on `Nc1nc(NCCCN2CCOCC2)nc(Nc2ccccc2)c1[N+](=O)[O-]` yielded a fold change of 0.82. Work on `Cc1ccccc1NC(=O)Cn1c(=O)n(CC2CCCO2)c(=O)c2ccccc21` (stereo unspecified) yielded a fold change of 0.98. For `CCOC(=O)CCNC(=O)N1CCCC(C(=O)c2ccccc2SC)C1` (stereo unspecified), the fold change was 1. With `Cc1ccc(-n2cc3ccc([N+](=O)[O-])cc3n2)cc1` the fold change was 9.31 (active). For `Cc1ccc2nc(COc3ccc(N(C)S(=O)(=O)c4ccccc4)cc3)cc(=O)n2c1`, the fold change was 1.11. For `CNc1nc2c(C)cccn2c(=O)c1C=Nc1ccc(OC)cc1`, the fold change was 1.61. `COc1cc(-c2nc(-c3ccncc3)no2)cc(OC)c1OC` showed a fold change of 0.54. For `COc1ccc(-c2noc(-c3ccc(C)cc3)n2)cc1`, the fold change was 5.86 (active). `CCC(C)(NC(=O)c1ccccn1)C(=O)NC1CCCCC1` (stereo unspecified) gave a fold change of 1.15. In the case of `Brc1ccc(-c2nnc(-c3ccccc3)o2)o1`, the fold change is reported as 3.89 (active). For `COc1cc(C(=O)OCc2ccc([N+](=O)[O-])cc2)cc(OC)c1OC`, the fold change was 1.05. Compound `Cc1ccccc1N1C(=O)C(Oc2ccc(Cl)cc2)C1CNCC1CCCO1` (stereo unspecified) has a fold change of 1.25. `CSc1ccc(CN(C)CC(=O)NCc2ccc(F)cc2)cc1` showed a fold change of 1.02. `O=C1CC(c2ccccc2)=NN1c1ccc([N+](=O)[O-])cc1` showed a fold change of 1.27. Compound `Cc1ccc(Cc2nc(-c3cccc(C)c3)no2)cc1` has a fold change of 1.99. With `COc1ccc(NC(C)=O)cc1NC(=O)CN1CCN(C2c3ccccc3-c3ccccc32)CC1` the fold change was 3.62 (active). With `CCOc1ccc(Nc2nc(Cl)nc(N3CCN(c4ccc(OC)cc4)CC3)n2)cc1` the fold change was 0.61. In the case of `CCOc1cc(C(=O)N2CCc3cc(OC)c(OC)cc3C2)ccc1OC(F)F`, the fold change is reported as 4.22 (active). For `CC(NCc1nc2ccccc2n1C)C12CC3CC(CC(C3)C1)C2` (stereo unspecified), the fold change was 0.85. For `Cc1ccc(-c2csc(NC(=O)c3cccs3)n2)cc1`, the fold change was 1.97. `CCS(=O)(=O)Nc1ccc(C2=NN(C(C)=O)C(c3cccs3)C2)cc1` (stereo unspecified) gave a fold change of 1.16. For `Cc1ccc(-c2nc3ccccc3[nH]2)cc1N`, the fold change was 6.83 (active). In the case of `COc1ccc(NC(=O)Nc2ccc3nsnc3c2)cc1`, the fold change is reported as 3.98 (active). For `COc1ccc(-c2nc(-c3ccccc3)no2)c(OC)c1`, the fold change was 1.5. Work on `CCOC(=O)CSc1nc(C)cc2c1C(=O)OC2` yielded a fold change of 1.43. For `Cc1c(CN2CCCC(C(=O)c3cccc(Cl)c3)C2)c(=O)n(-c2ccccc2)n1C` (stereo unspecified), the fold change was 1.12. With `Cc1ccc(NC(=O)NC2CCCCC2)cc1S(=O)(=O)N1CCOCC1` the fold change was 1.06. `CCO/C=C1\C(=O)N(c2ccc(OCC)cc2)C(=O)c2ccccc21` gave a fold change of 1.05. In the case of `CC(C)Cc1cc(C(=O)Nc2cc(Br)ccc2O)no1`, the fold change is reported as 6.03 (active). `Cc1ccc2c(=O)oc(N(C)C)nc2c1` gave a fold change of 0.93. With `N#C/C(=C\c1ccc(-c2cccc([N+](=O)[O-])c2)o1)C(=O)NCCN1CCOCC1` the fold change was 1.14. For `CC1CN/C(=C\C(=O)c2ccc(Br)cc2)C(=O)N1` (stereo unspecified), the fold change was 4.31 (active). For `N/C(=N\OC(=O)CCC1CCCCC1)c1ccccn1`, the fold change was 4.01 (active). With `COc1ccc(S(=O)(=O)N2CCOCC2)cc1NC(=O)CSc1ncnc2ccccc12` the fold change was 1.56. Compound `COc1ccccc1Cn1c(C)nnc1-c1cnn(C)c1N` has a fold change of 1.41. For `COc1ccc(C2=NOC3(CC(=O)N(c4ccc(C)cc4)C3=O)C2)cc1` (stereo unspecified), the fold change was 0.77. In the case of `O=C(Nc1cccc(Cl)c1N1CCOCC1)c1ccc2c(c1)OCCO2`, the fold change is reported as 0.72. In the case of `C=CCn1cc(-c2cccc(C(F)(F)F)c2)cc(C#N)c1=O`, the fold change is reported as 1.06. For `CN(C)c1ccnc2sc(C(=O)c3ccccc3)c(N)c12`, the fold change was 3.79 (active). Work on `Fc1ccc2nc(Nc3nc4c(s3)CCCC4)sc2c1` yielded a fold change of 3.04. For `COc1cc(SC)ccc1C(=O)NCCOc1ccccc1Cl`, the fold change was 5.99 (active). Work on `CC(=O)Nc1cc2ccc(OC(C)=O)cc2oc1=O` yielded a fold change of 1.34. Work on `O=C(O)CCCCc1nc2ccccc2s1` yielded a fold change of 1.24. `CCN(C(=O)COC(=O)c1ccc(COc2ccc3c(C)cc(=O)oc3c2)cc1)C1CCS(=O)(=O)C1` (stereo unspecified) gave a fold change of 1.19. In the case of `Cc1cc(C)c(OCCN2CC(C)OC(C)C2)c(Br)c1` (stereo unspecified), the fold change is reported as 1.58. `CCn1cc(CN2CCCC(CNS(=O)(=O)Cc3ccccc3)C2)cn1` (stereo unspecified) showed a fold change of 0.89. Compound `CN1CCN(CC#CCC2(O)c3ccccc3-c3ccccc32)CC1` has a fold change of 1.01. Work on `C/C(=N\NC(=S)NCc1ccccc1)C1CCCCC1` yielded a fold change of 1.07. For `Cc1cccc(NC(=O)/C=C/c2ccc3c(c2)OCO3)n1`, the fold change was 8.04 (active). In the case of `CCc1cc2c(=O)c(-c3ccc(F)cc3)c(C(F)(F)F)oc2cc1OCC(=O)O`, the fold change is reported as 1.1. In the case of `CC(C)(C)c1csc(NC2=NS(=O)(=O)c3ccccc32)n1`, the fold change is reported as 3.56 (active). Compound `Cc1ccc(N(NC(=O)C(C)(C)O)C(=O)c2ccccc2)cc1C` has a fold change of 1.37. For `C/C(CC(=O)Nc1cccc(C(F)(F)F)c1)=N\NC(=O)C(=O)NCC(C)C`, the fold change was 1.26. Work on `COc1cccc(CN(C)CC(=O)Nc2ccccc2C(=O)Nc2ccccc2)c1` yielded a fold change of 0.95.
